# Compound activity: PubChem, National Center for Advancing Translational Sciences (NCATS)
# Sampled rows, rich in hits. Any-hit rate of the full collection: about 12%.
# BAZ2B inh: blocks human BAZ2B. AlphaScreen BAZ2B-H3K14Ac peptide displacement. Potency, µM (series often up to 114 µM), for the others: top-dose activity change, negative = inhibition, usual class: inhibitors. 360,000 compounds, 4.4% hits. AID 504333; note: % is set by controls: 0 for no effect and ±100 for the full control effect; nearly all actives have a fitted effect of over 60% in size
#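 Compounds, titrated to a top concentration of 110 uM, were incubated 30 min at room temperature with preformed BAZ2B/acetyl-K14 H3 peptide complex (50 nM each). Proximity signal was measured by AlphaScreen after 20 min with beads.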
# G9a inh: G9a (human) methyltransferase inhibition; G9a H3K9 monomethylation, AlphaScreen, 2 h; 350,000 compounds, 8.8% hits; Potency, µM (highest dose often 102 µM), for inactives: at the top dose activity, negative = inhibition, usual class: inhibitors; note: % is set by controls: 0 for no effect and ±100 for the full control effect; nearly all actives have a fitted effect of over 75% in size
# Target sequence (Q96KQ7 913-1193 limits assumed): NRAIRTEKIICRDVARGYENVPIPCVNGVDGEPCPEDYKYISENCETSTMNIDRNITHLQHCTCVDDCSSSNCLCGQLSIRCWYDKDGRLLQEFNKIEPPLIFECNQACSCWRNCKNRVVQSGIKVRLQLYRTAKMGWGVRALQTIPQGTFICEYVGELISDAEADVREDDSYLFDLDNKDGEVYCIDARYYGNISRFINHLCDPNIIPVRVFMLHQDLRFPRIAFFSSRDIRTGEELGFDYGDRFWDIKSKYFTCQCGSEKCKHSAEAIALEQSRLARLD
#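 Methyltransferase reactions run at room temperature for 2 h (20 nM enzyme, 500 nM biotin-H3K9 peptide, 20 uM SAM) after a 15 min compound preincubation; product detected by AlphaScreen beads and anti-H3K9me1 antibody.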
# JMJD2A Tudor inh: blocks the human JMJD2A Tudor domain; AlphaScreen JMJD2A-Tudor / H3K4me3 peptide binding; Potency, µM (doses to about 114 µM), inactives show at the highest dose activity change, negative = inhibition, actives largely listed as inhibitors; 390,000 compounds, 4.4% hits; note: % is set by controls: 0 for no effect and ±100 for the full control effect; nearly all actives have a fitted effect of over 50% in size
# Sfp inh: inhibitors of Bacillus subtilis Sfp phosphopantetheinyl transferase | AID 1490 | Biochemical Sfp PPTase activity, qHTS | 310,000 compounds, 3.5% hits | Potency, µM, inactives show largest response in the series, negative = inhibition, most hits filed as inhibitors | Q9F4F7;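 note: the enzyme is Sfp with the accession as filed and its product quenches rhodamine fluorescence; 0% = enzyme reaction without inhibitor and -100% = no enzyme wells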
#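 Buffer: 50 mM Hepes-Na pH 7.6, 10 mM MgCl2, 0.01% Nonidet P-40, 0.01% BSA. Enzyme 15 nM, pre-exposed to compound 15 min; substrates then added and fluorescence change tracked over 30 min.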
# HP1b binding inh: HP1-beta chromodomain-methylated histone interaction inhibition. AlphaScreen HP1-beta / biotin-H3K9me3 peptide binding. 390,000 compounds, 0.56% hits. AID 540317. Potency, µM (series often up to 114 µM), for the others: top-dose activity change, negative = inhibition, hits mostly inhibitors; note: nearly all actives have a fitted effect of over 70% in size
# Target sequence (P83916 whole entry, looked up): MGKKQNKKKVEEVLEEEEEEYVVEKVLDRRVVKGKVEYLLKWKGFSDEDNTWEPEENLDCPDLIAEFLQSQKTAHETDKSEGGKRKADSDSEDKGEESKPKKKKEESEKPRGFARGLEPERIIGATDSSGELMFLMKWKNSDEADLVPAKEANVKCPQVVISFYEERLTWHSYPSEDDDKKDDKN
#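 AlphaScreen: HP1-beta (50 nM) preformed 30 min with biotin-H3(1-18)K9me3 peptide (50 nM) in PBS pH 7.4, 0.01% Tween-20. Compound added for 30 min at RT, then streptavidin donor/nickel chelate acceptor beads (10 ug/mL) for 30 min.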
# PLK1 PBD block: blocks phosphopeptide binding to human PLK1 polo-box domain | Potency, µM, for inactives: max response, negative = inhibition, hits mostly inhibitors | 360,000 compounds, 2.8% hits | Plk1 PBD binding of FITC phosphopeptide, fluorescence polarization | P53350; note: series mostly up to about 57 µM; % is set by controls: 0 for no effect and ±100 for the full control effect; nearly all actives have a fitted effect of over 65% in size
# An asterisk follows results filed as active; ? = inconclusive; . = no result given; [ ] = dose if it differs, or a comment. Calls come from the whole dose curve; as a rule, active = well fitted curve in the direction sought with a large enough effect; inconclusive = small, poorly fitted or top-dose-only effect, or another doubt; inactive = no such curve, though single readings can be large; an effect the other way counts as inactive or inconclusive. Potency is the fitted concentration of half-maximal effect.
SMILES,BAZ2B inh,G9a inh,JMJD2A Tudor inh,Sfp inh,HP1b binding inh,PLK1 PBD block
Cc1ccc(Nc2cccccc2=O)cc1,-11%,-11%,?,8%,-24%,9.5µM*
COc1ccc(OC)c(NC(=O)COCc2cc(-c3ccc(F)cc3)on2)c1,-3%,-16%[59 µM],-21%,.,18%,.
COc1ccccc1-n1cc(-c2ccc(Br)cc2)[nH]c1=S,2%,-1%,?,9%,-20%,-3%
COc1ccccc1CC(=O)Nc1ccc2c(C)cc(=O)oc2c1,-3%,71µM*,-5%,12%,-4%,-26%
Cn1c(=O)c(Nc2ccc(O)cc2)c2c3c(cccc31)C(=O)c1ccccc1-2,6.3µM*,13µM*,7.9µM*,-17%,18µM*,?
COc1ccc(N2CCN(C(=O)Cc3csc(NC(=O)Nc4ccccc4OC)n3)CC2)cc1,?,7.9µM*,?,.,-23%,-2%
Cc1ccc(S(=O)(=O)N2CCN(C(=O)c3cc4c(s3)CCCC4)CC2)cc1,10%,16%[12.7 µM],-5%,.,51%,4%
Brc1csc2ncccc12,-7%,-19%,7%,10%,7%,-6%
CCn1c(NCc2ccc(N(C)C)cc2)nc2ccccc21,?,20µM*,?,-2%,-11%,0%
COc1cc2c(cc1OC)CC(=O)N(C)CC2,1%,6%,-3%,19%,17%,0%
COc1ccc(CNS(=O)(=O)c2ccc(-n3cnnn3)c(OC)c2)cc1,3%,50µM*,-1%,4%,-13%,-4%
O=C(Nc1ccccc1F)c1ccc(CSc2ncccn2)cc1,-16%,?,1%,10%,23%,-13%
CC(Nc1nc(-c2cccnc2)nc2ccccc12)c1ccc(F)cc1 (centres undefined),-15%,-13%,-29%,-11%,32%,-5%
COc1ccccc1OCCNC(=O)c1cccc(S(=O)(=O)NCc2ccccc2)c1,-6%,24%[12.7 µM],-20%,.,51%,-2%
Cc1nc2[nH]c(=S)[nH]c2c(=O)[nH]1,.,.,20µM*,.,-9%,-1%
COc1cc2c(cc1OC)C(c1ccc(-c3ccc(Cl)cc3Cl)o1)=NCC2,?,?,-33%,28µM*,5%,1%
O=C(NCCc1ccccc1)c1ccc(CSc2nc3ccncc3n2Cc2cccc(F)c2)cc1,-3%,?,-19%,.,45%,.
Cc1cc(C)n(CCCNCC(O)c2ccccc2)n1 (centres undefined),?,22µM*,79µM*,-18%,?,-5%
CC(Nc1ccccc1)c1ccncc1 (centres undefined),-22%,8%,-6%,24%,64%,2%
CC(C)CC(=O)N1CCC(N(CCc2ccccc2)Cc2ccccc2)CC1,50µM*,22µM*,28µM*,?,?,-5%
COc1ccc(C2=NOC(C)(c3nnc(-c4ccc(Cl)cc4)o3)C2)cc1 (centres undefined),.,.,3%,.,53%,-17%
O=C(Nc1ccccc1Cl)c1ccc2ccccc2c1,9%,.,2%,-6%,44%,-8%
CC1(C)CCN2CCC(C)(C)c3c(O)ccc1c32,45µM*,10µM*,56µM*,20µM*,?,-12%
CCN1C(=O)C(=Cc2cccc(OC)c2Oc2ccc([N+](=O)[O-])cc2[N+](=O)[O-])SC1=S,25µM*,45µM*,?,?,?,-11%
CN(C(=O)Cc1c(C(=O)O)n(C)c2ccccc12)c1cccc(C(F)(F)F)c1,4%,16%,-1%,19%,16%,2%
SMILES,BAZ2B inh,G9a inh,JMJD2A Tudor inh,Sfp inh,HP1b binding inh,PLK1 PBD block
CNC(=S)N(Cc1ccc(OC)cc1)C1CC(=O)N(c2ccc(C(=O)OC)cc2)C1=O (centres undefined),12%,40µM*,.,-14%,.,.
CC(C)C[C@@H](CN)NC(=O)c1nc[nH]c1C(=O)N[C@@H](C)C(=O)CNC[C@H](C)NC(=O)c1nc[nH]c1C(=O)N[C@@H](CC(C)C)C(=O)O,.,.,50µM*,.,51%,?
COc1ccccc1Nc1c2c(nc3ccc(NC(=O)c4cccc(OC)c4OC)cc13)CCCC2,-37%,?,?,.,16%,.
Cc1cc(C)nc(NS(=O)(=O)c2ccc(NC(=O)C3(c4ccc([N+](=O)[O-])cc4)CCCC3)cc2)n1,-11%,?,-32%,3%,2%,-9%
CCn1c(=O)cc(OCC(=O)N2CCN(c3ccc(OC)cc3)CC2)c2ccccc21,?,-50%[59 µM],-35%,.,-18%,.
Cc1nc2ccccn2c1/C(O)=C1\C(=O)C(=O)N(CCN2CCOCC2)C1c1ccncc1 (centres undefined),?,?,25µM*,5%,2%,-6%
CCCCC1=CC2=C(OC(C)=O)C(=O)C(C)(OC(=O)c3ccco3)C(=O)C2=CO1 (centres undefined),.,.,.,0%,.,.
COc1ccc(OC)c2sc(N(CCN(C)C)C(=O)c3ccc4ccccc4c3)nc12,?,16µM*,?,?,-19%[57 µM],-16%
Cc1csc2nc(CN3CCN(CC(=O)N(C)C)CC3)cc(=O)n12,8%,45µM*,1%,16%,41%,0%
Cc1cc(C)cc(NC(=S)NCc2cccn2C)c1,50µM*,-6%[59 µM],?,17%,-26%,-3%
CC(C)CCOc1ccc(N)cc1,.,.,.,-20%,.,.
CCn1c(CN2CCCCC2)nc2cc(NC(=O)c3ccc([N+](=O)[O-])cc3)ccc21,-5%,-10%[59 µM],-17%,.,17%,.
O=[N+]([O-])c1ccc2c(c1)/C(=N\O)c1ccccc1-2,-15%,-6%,-23%,-5%,3%,2%
O=C1CN(C(=O)COC(=O)/C=C/c2ccco2)c2ccccc2N1,?,45µM*,-12%,-23%,1%,9%
CCCOc1ccc(CNCCCOCC)cc1OC,-36%,-31%,0.79µM*,-7%,?,-3%
COc1cccc(OCC(O)CN2CCN(c3ccc(F)cc3)CC2)c1 (centres undefined),?,-9%[2.33 µM],-20%,-3%,22%,4%
